Experimental data as given in PubChem BioAssay.

Legend:
[1] = test system: Botulinum neurotoxin type F light chain protease (Clostridium botulinum); test: Botulinum neurotoxin type F light chain protease inhibition, multiplex microsphere flow cytometry, validation set (AID 588459); conditions: multiplex microsphere protease substrate cleavage assay, at 10 µM, stronger effect = higher value
[2] = molecular target: Botulinum neurotoxin type A (Clostridium botulinum) (UniProt P0DPI0); test: BoNT/A light chain protease inhibitors, biochemical, multiplex microsphere flow cytometry, validation set (AID 588460); conditions: at 10 µM, stronger effect = higher value
[3] = molecular target: Lethal factor (Bacillus anthracis) (UniProt P15917); test: Lethal factor protease inhibitors, Bacillus anthracis, multiplex microsphere cleavage assay, validation set (AID 588461); conditions: flow cytometry, at 10 µM, stronger effect = higher value

Measured: inhibition

Chain of Lethal factor (Bacillus anthracis) (P15917 whole entry, looked up): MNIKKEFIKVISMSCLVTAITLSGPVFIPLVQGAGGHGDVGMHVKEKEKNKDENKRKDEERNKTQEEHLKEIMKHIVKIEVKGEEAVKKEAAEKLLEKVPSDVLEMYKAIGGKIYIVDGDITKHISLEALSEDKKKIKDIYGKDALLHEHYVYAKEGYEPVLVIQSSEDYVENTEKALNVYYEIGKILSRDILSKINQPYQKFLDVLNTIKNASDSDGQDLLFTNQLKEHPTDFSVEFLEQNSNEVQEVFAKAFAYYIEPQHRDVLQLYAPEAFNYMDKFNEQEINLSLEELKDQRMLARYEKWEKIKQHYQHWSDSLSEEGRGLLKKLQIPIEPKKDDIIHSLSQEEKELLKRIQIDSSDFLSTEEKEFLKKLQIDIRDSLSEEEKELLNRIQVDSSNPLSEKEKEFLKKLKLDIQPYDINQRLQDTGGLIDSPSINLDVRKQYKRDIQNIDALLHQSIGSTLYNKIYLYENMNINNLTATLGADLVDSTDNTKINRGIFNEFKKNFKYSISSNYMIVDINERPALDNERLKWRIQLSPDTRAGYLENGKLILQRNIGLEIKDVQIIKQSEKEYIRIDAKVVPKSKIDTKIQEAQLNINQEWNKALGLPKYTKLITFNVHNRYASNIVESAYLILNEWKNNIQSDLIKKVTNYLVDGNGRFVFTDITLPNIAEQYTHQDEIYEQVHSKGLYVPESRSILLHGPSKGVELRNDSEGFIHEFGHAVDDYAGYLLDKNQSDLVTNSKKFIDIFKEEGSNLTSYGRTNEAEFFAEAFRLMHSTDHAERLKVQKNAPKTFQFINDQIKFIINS
Chain of Botulinum neurotoxin type A (Clostridium botulinum) (P0DPI0 whole entry, looked up): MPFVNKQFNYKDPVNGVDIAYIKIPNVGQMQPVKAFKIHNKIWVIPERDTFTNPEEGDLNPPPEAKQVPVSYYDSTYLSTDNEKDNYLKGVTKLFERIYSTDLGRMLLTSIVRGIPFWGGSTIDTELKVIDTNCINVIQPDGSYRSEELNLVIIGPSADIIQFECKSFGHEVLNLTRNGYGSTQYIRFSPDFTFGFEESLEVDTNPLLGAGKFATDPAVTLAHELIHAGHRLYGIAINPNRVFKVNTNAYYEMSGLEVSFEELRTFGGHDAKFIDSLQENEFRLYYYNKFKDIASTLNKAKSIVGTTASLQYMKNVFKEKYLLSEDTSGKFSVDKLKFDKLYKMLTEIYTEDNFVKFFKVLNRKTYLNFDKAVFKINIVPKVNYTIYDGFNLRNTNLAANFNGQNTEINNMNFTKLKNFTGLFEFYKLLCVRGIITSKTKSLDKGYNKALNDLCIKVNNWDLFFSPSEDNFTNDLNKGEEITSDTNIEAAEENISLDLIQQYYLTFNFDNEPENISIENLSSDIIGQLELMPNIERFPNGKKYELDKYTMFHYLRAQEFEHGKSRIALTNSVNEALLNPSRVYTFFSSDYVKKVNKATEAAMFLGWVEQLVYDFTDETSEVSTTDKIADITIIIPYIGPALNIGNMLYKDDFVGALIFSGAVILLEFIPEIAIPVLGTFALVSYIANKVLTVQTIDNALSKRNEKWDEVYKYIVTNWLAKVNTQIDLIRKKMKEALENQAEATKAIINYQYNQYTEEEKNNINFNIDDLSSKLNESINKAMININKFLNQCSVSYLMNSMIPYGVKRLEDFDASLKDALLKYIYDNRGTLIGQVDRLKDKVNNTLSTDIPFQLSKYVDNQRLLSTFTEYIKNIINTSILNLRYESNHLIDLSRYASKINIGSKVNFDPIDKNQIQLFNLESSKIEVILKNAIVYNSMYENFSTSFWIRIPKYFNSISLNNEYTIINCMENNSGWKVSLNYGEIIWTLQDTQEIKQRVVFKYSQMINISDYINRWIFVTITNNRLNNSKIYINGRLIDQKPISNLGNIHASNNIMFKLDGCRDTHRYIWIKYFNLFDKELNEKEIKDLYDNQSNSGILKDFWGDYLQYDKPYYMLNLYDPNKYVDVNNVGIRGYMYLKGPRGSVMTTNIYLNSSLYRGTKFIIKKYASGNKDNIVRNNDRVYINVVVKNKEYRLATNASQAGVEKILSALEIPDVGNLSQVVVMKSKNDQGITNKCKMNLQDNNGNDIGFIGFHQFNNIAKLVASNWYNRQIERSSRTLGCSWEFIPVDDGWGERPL

Oc1[nH]c2ccccc2c1N=Nc1ccccc1
inactive: [1] -2.7% | [2] -0.4% | [3] 1.4%

O=C(Oc1cccccc1=O)c1ccccc1
inactive: [1] 1.1% | [2] -1.5% | [3] 0.9%

CCCC(CCC)C(=O)OC1C[C@H]2CC[C@@H](C1)[N+]2(C)C (some centres undefined)
inactive: [1] -1.1% | [2] 1% | [3] 2.3%

COc1ccc(CNCCC2(C(C)C)CCOC(C)(C)C2)cc1 (centres undefined)
inactive: [1] 1.9% | [2] 0.8% | [3] -4%

O=C(c1ccccc1F)c1cc2c(cc1[N+](=O)[O-])OCCO2
inactive: [1] 5.4% | [2] -0.4% | [3] 3.6%

c1ccc2c(c1)CCOC2CNCCCN1CCCCC1 (centres undefined)
inactive: [1] 0.6% | [2] 1.3% | [3] -8.4%

COc1ccc(CN2CCCC(C(=O)c3ccc(Cl)cc3)C2)cc1Cn1cccn1 (centres undefined)
inactive: [1] 1.9% | [2] -0.6% | [3] 3.9%

N/C(=N\OC(=O)c1ccc(Br)o1)c1ccccn1
inactive: [1] -0.2% | [2] -0.3% | [3] 0.7%

O=c1nc2n(c3c1oc1ccccc13)Cc1ccccc1-2
inactive: [1] 2.1% | [2] 0% | [3] -4.3%

CCNC(=S)N1CCN(CCN2C(=O)c3cccc4cccc(c34)C2=O)CC1
inactive: [1] 5.8% | [2] 3.7% | [3] 10.2%

OC12CCCCC1C(c1ccc3c(c1)OCO3)N(Cc1cccc(F)c1)CC2 (centres undefined)
inactive: [1] -0.1% | [2] -1.3% | [3] -2.8%

c1ccc(CNc2ncnc3nc[nH]c23)cc1
inactive: [1] -7.5% | [2] -1.3% | [3] -4.8%

Cc1ccccc1OCCSc1nc2ncnc(N)c2[nH]1
inactive: [1] 0.8% | [2] -1% | [3] 0.1%

CC(C)C[C@H]1C(=O)N2CCC[C@H]2[C@]2(O)O[C@](NC(=O)[C@@H]3C=C4c5cccc6[nH]c(Br)c(c56)CC4N(C)C3)(C(C)C)C(=O)N12 (some centres undefined)
inactive: [1] 5.1% | [2] 1.3% | [3] -5.6%

Cn1c(=O)c2c(ncn2CC(O)CO)n(C)c1=O (centres undefined)
inactive: [1] 2.3% | [2] 1% | [3] 2%

CC[C@H]1OC(=O)[C@H](C)[C@@H](O[C@H]2C[C@@](C)(OC)[C@@H](O)[C@H](C)O2)[C@H](C)[C@@H](O[C@@H]2O[C@H](C)C[C@H](N(C)C)[C@H]2O)[C@](C)(O)C[C@@H](C)[C@@H]2N[C@@H](COCCOC)O[C@H]([C@H]2C)[C@]1(C)O
inactive: [1] 3.3% | [2] 0.7% | [3] -1.4%

CCOc1ccc2ccccc2c1CNc1nnnn1C
inactive: [1] -0.1% | [2] -1.2% | [3] -1.5%

CCOC(=O)c1oc2cc(O)cc(C)c2c(=O)c1-c1cscn1
inactive: [1] 1.4% | [2] 1.8% | [3] -2.6%

COc1ccc(OCC(=O)N2c3ccc(C)cc3C3CN(C)CCC32)cc1 (centres undefined)
inactive: [1] -4.9% | [2] -0.7% | [3] -2.6%

CN1C(=O)C(O)(CC(=O)c2ccccc2O)c2cc(Br)ccc21 (centres undefined)
inactive: [1] 3.2% | [2] -0.1% | [3] -5.4%

COc1ccc2[nH]c3c(=O)n(/N=C/[C@H]4C(C)C=C(C)CC4C)c(=O)[nH]c3c2c1 (some centres undefined)
inactive: [1] -1.7% | [2] -0.6% | [3] 7.1%

Cc1cccc(Nc2ccccc2C(=O)O)c1C
inactive: [1] -3.6% | [2] -1.1% | [3] -6%

O=C(C1CCCCC1)N1CC(=O)N2CCc3ccccc3C2C1 (centres undefined)
inactive: [1] -2.5% | [2] -1.1% | [3] 3.9%

O=C(O)CCSc1nc2ccccc2s1
inactive: [1] -0.7% | [2] -1.2% | [3] -9.8%

COc1ccc(CN(CCC(c2ccc(F)cc2)C2CCOC(C)(C)C2)C(=O)c2ccco2)cc1 (centres undefined)
inactive: [1] -2.6% | [2] -0.3% | [3] 1.6%

CCCCCC#CCC#CCC#CCC#CCCCC(=O)O
inactive: [1] 5.7% | [2] -0.6% | [3] -1.6%

CC1(C)C(=O)OC(c2cccs2)C2(CCCCC2)C1=O (centres undefined)
inactive: [1] -2.1% | [2] -1.3% | [3] -6.2%

CC(=O)OCC(=O)[C@@]12OC3(CCCC3)O[C@@H]1C[C@H]1[C@@H]3CCC4=CC(=O)C=C[C@]4(C)[C@@]3(F)[C@@H](O)C[C@@]12C
inactive: [1] 0.8% | [2] -0.9% | [3] -0.7%
